Growth data for eight compounds are collected here from PubChem BioAssay (NCI).

What all share (experiment): NCI-60 one-dose screen, 48 h (100 = growth as untreated, 0 = no growth, -100 = all killed)
Conditions in all cases: 10 µM unless noted

Assay [1] deals with NCI-H23 lung.
Assay [2] deals with NCI-H322M lung.
In assay [3] the test system is HOP-62 NSCLC.
The test system of assay [4] is NCI-H460 lung.
The test system of assay [5] is NCI-H522 lung.
Assay [6] has as its system A549/ATCC NSCLC.
The test system of assay [7] is 786-0 renal.
Assay [8] has as its system COLO 205 colon.
For assay [9], the system named is K-562 leukemia.
In assay [10] the test system is MALME-3M melanoma.
Assay [11] relates to MDA-MB-231 breast.
In assay [12] the test system is RXF 393 renal.
The test system of assay [13] is SF-295 CNS.
Assay [14] deals with SF-539 CNS.
In assay [15] the test system is UACC-257 melanoma.
For assay [16], the system named is M14 melanoma.
For assay [17], the system named is HCT-15 colon.
The subject of assay [18] is DU-145 prostate.
For assay [19], the system named is SF-268 CNS.
In assay [20] the test system is NCI-H226 lung.

Molecules are shown by their SMILES. About 83,000 compounds went through this panel and 20% of them were active in at least one assay; those are over-represented in the sample as a whole.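 Negative percent growth values reflect cell death: -40 means 40% of the cells present at the start died, and -100 means all died.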 Unmarked numbers belong to inactive results. Active and inactive are the calls of the source. Rule for the calls: active = growth percent below 10; inactive = the rest.

In the case of `OC(CCC(O)(c1ccccc1)c1ccccc1)(c1ccccc1)c1ccccc1`, the growth in assay [1] was 80%; in assay [2] it was 102%; in [3], 114%; in assay [4], 19.9%; in assay [5] it was 89.8%; in [6], 68.7%. In addition, the growth in [7] was 105%; in assay [8], 103%; in assay [9], 5.52% (active); in assay [10] it was 100%; in [11], 81.5%; in assay [12], 80%. Also, the growth in assay [13] is 65.1%; in [14], 115%; in assay [15], 82.8%; in assay [16] it was 96.1%; in [17], 100%.

On to `CC(C)[C@]12O[C@H]1[C@@H]1O[C@]13[C@]1(O[C@H]1C[C@H]1C4=C(CC[C@@]13C)C(=O)OC4)[C@@H]2OC(=O)CN(C)C`, for which the growth is -19.4% (active) in [1]; 19.2% in assay [3]; 0.675% (active) in assay [4]; -41.8% (active) in assay [5]; 18.4% in assay [6]; 12.9% in assay [7]. Also, the growth in assay [18] is 3.28% (active); in assay [10], -45.2% (active); in [11], 27.8%; in assay [12] it was -61.9% (active); in assay [19], -10.2% (active); in assay [13] it was -27.6% (active). For the same compound, the growth in assay [14] is -23% (active); in assay [15] it was -2.52% (active); in assay [16] it was -74.2% (active); in assay [17], 9.18% (active).

As to `C=C(C)[C@@H]1C[C@H](O)Cc2cc(Cl)cc(Cl)c2N1`, the growth in [20] was 100%; in assay [2], 100%; in [3], 96.6%; in assay [4], 110%; in assay [5], 92.8%; in [6] it was 94.2%. Besides, the growth in [7] is 100%; in assay [8], 107%; in assay [18], 108%; in assay [9], 103%; in [10], 108%; in assay [11] it was 93.6%. Moreover, the growth in assay [12] is 101%; in assay [19], 102%; in assay [13] it was 104%; in assay [14], 94.5%; in assay [15] it was 104%; in [16], 110%.

Regarding `CC/C=C\C=C/C(=O)N/C=C/CC1Cc2cccc(O)c2C(=O)O1` (stereo not drawn), the growth in assay [1] was 77.1%; in assay [2] it was 119%; in assay [3], 65.5%; in assay [4] it was 130%; in [5], 55.2%; in assay [6] it was 84.8%. In addition, the growth was 81.5% in assay [7]; 94.2% in [8]; 76.4% in assay [18]; 25.9% in assay [9]; 98.8% in assay [10]; 64.3% in [11]. Besides, the growth is 119% in assay [19]; 262% in [13]; 38.3% in assay [14]; 86.7% in [15]; 44.2% in assay [16].

`CC(c1ccccn1)C(C)(O)C(C)c1ccccn1` (stereo not drawn): the growth in [1] was 104%; in assay [2], 118%; in assay [3], 101%; in assay [4] it was 113%; in assay [5] it was 112%; in assay [6] it was 106%. Further, the growth in assay [7] was 107%; in [8], 108%; in assay [18] it was 101%; in [9] it was 103%; in assay [10], 121%; in [11], 92.8%. The growth was 115% in assay [12]; 100% in assay [19]; 107% in assay [13]; 99.7% in assay [14]; 99.8% in assay [15]; 90.6% in [16]. Also, the growth in assay [17] is 97.4%.

Take `C/C(=C\CCc1ccoc1)CC/C=C(\C)CCCN1CCC(CO)CC1`: the growth in [1] was 74.8%; in assay [2], 74.9%; in [3], 83%; in assay [4], 53.8%; in [5] it was 54.6%; in [6], 65.9%. The growth in assay [7] is 48.5%; in [8], -21.4% (active); in assay [18], 80.8%; in assay [9], -15.8% (active); in assay [10], 11%; in [11], 50%. Also, the growth in assay [19] is 79.2%; in [13], 47.4%; in [14], 48.9%; in assay [15] it was 49%; in assay [16] it was 36.3%; in assay [17], 25.5%.

Turning to `Cc1nnc(Nc2ccc(NC(=O)Nc3ccc(Cl)cc3)cc2)c2ccccc12`, the growth in assay [1] is 48.8%; in assay [2], 47.8%; in [3] it was 4.62% (active); in assay [4], 26.1%; in assay [5], 30.3%; in assay [6], 26.4%. Moreover, the growth was -27.8% (active) in assay [7]; 28.2% in [8]; 57.8% in assay [18]; -16.7% (active) in [9]; -9.9% (active) in assay [10]; 23.1% in assay [11]. The growth in assay [12] was -39.7% (active); in assay [19], 48.7%; in [13], 4.8% (active); in assay [14] it was 16.2%; in [15] it was 73.8%; in [16] it was 37.3%. In addition, the growth in assay [17] is 6.39% (active).

For `Cc1ccc(NC(=O)Nc2ccc(-c3cccnc3)cc2N2CCC(CO)CC2)cc1`, the growth in assay [1] was 4.01% (active); in [2] it was 34.3%; in assay [3], 24.9%; in assay [4], 29.1%; in assay [5], 9.32% (active); in assay [6] it was 7.01% (active). The growth in assay [7] is -8.69% (active); in [8] it was 31.5%; in [18], 29.8%; in [9], 9.37% (active); in assay [10], 25.5%; in [11], 9.31% (active). Further, the growth in assay [12] was -34.8% (active); in assay [19], 36.5%; in assay [13] it was 40.1%; in [14], 1.34% (active); in assay [15] it was 24.3%; in [16], 27.1%. Also, in assay [17], the growth is 20.2%.
